# From PubChem BioAssay (NCI)
# Several values for one entry are separate records, joined by “and”; a condition that tells them apart may be missing. Equal values may be shown once. The panel holds about 83,000 compounds, 20% with a hit somewhere; the sample as a whole holds those more often.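 Plates (96-well) were seeded with cells, treated with compound at one concentration, and incubated for 48 hours before percent growth was determined.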 Values without a mark were called inactive. Activity calls are given as the source filed them. The calls were made as follows: active = growth percent below 10; inactive = the rest.
# System: MDA-MB-468 breast
# Assay: NCI-60 one-dose screen, 48 h (100 = growth as untreated, 0 = no growth, -100 = all killed)
# Conditions: 10 µM unless noted
row,Structure (SMILES),growth
1,CCCCCC(=O)OCc1ccc(Cl)c(Cl)c1,123%
2,COc1c(O)cc2c(c1CC=C(C)C)OC(=O)c1c(cc(O)c(CC=C(C)C)c1O)O2,27.9%
3,O=C(NCCCNc1cc(-c2cn(-c3ccccc3)nc2-c2cccc(O)c2)ccn1)Nc1cccc(C(F)(F)F)c1,11.2%
4,Cc1[nH]c(-c2cc(N)ccc2Cl)c2c1C(=O)CCCC2,-5.42% (active)
5,O=S(=O)(NCCCNc1nccc(-c2[nH]c(-c3ccccc3)nc2-c2ccc(F)c(O)c2)n1)c1ccc(C(F)(F)F)cc1,-8.61% (active)
6,Cc1ncc(C(=O)Nc2ccc(CN3CCN(C)CC3)c(C(F)(F)F)c2)cc1C#Cc1cncc2ncccc12,99.3%
7,COc1ccc(N2C(=O)/C(=C/C(Cl)=C/c3ccc([N+](=O)[O-])cc3)SC2=S)cc1,-11.8% (active)
8,Cc1ccc2nc(-[n+]3cc4ccccc4cc3C)ccc2c1,-14.5% (active)
9,COc1ccc(/C=N/NC(=O)c2cnn(CC(O)Cc3ccccc3)c2N)cc1OC1CCCC1 (stereo not given),93.4%
10,COc1ccc2c(=O)c(OC)c(-c3cc(OC)c(OC)c(OC)c3)oc2c1,86.5%
11,Cc1ccc(NC(=S)NNC(=S)Nc2ccc(C)cc2)cc1,99.3% and 34%
12,N#C/C(=C\c1ccc(-c2cccc(C(F)(F)F)c2)o1)c1nc(-c2ccco2)cs1,-37% (active)
13,COc1cccc(-c2nn(-c3ccccc3)cc2-c2ccnc(NCCNC(=O)c3ccccc3)c2)c1,47.7%
14,C#C[C@@]1(O)[C@@H](CO)O[C@@H](n2cc(C(F)(F)F)c3c(N)ncnc32)[C@@H]1O,-56.3% (active)
15,COc1cc2nc(N3CCCC3)nc(NCC3CCCCC3)c2cc1OC,-41.2% (active)
16,C=C(C)[C@@H]1CC[C@]2(C(=O)NC(C)=O)CC[C@]3(C)[C@H](CC[C@@H]4[C@@]5(C)CCCNC(C)(C)[C@@H]5CC[C@]43C)[C@@H]12,-20.3% (active)
17,O=c1cc(N/N=C/c2ccc(F)cc2)c2cc(Cl)ccc2[nH]1,73%
18,N#CCCOc1ccccc1,114%
19,COc1ccc2c(c1)c(-c1nc(-c3c[nH]c4ncccc34)cs1)cn2CCCN1CCCCC1,57.9%
20,COc1ccc2nc(-c3ccc(Cl)cc3)cc(-c3nnc(SC/C(=N/O)c4ccccc4)o3)c2c1,9.96% (active)

row,Structure (SMILES),growth
1,COc1ccc(NC(=O)CSc2nnc(-c3ccc4nc(-c5ccc(OC)c(OC)c5)[nH]c4c3)o2)cc1OC,92.7%
2,O=C1C(Br)=C(c2ccccc2)C(=O)C(Br)=C1c1ccccc1,92%
3,Cc1c(C(N)=O)sc2c1c(=O)n(Cc1ccccc1)c1nnc(S(=O)(=O)CC(=O)Nc3ccc(Cl)cc3)n21,33.2%
4,O=C1CNCCN1,106%
5,COc1ccc(Cl)cc1NC(=O)c1cc2c([nH]1)-c1nc(N)sc1CCC2,103%
6,O=C(/C=C/c1ccc2c(c1)OCO2)c1c(O)c2ccccc2oc1=O,133%
7,C#Cc1ccc(-n2c(/C=C/c3ccc4ccccc4n3)nc3ncccc3c2=O)cc1,-68.1% (active)
8,O=C(O)C(c1ccccc1)N1C(=O)CSC1=S (stereo not given),101%
9,CC(=O)Nc1nc(C(=O)N2N=C(C)/C(=C/c3ccccc3)C2=O)cs1,103%
10,Nc1nc(Cl)nc2c1ncn2C1OC(CO)C(O)C1O (stereo not given),124% and 94.5%
11,CC1SC(=S)N(c2ccc(Cl)cc2)C1=O (stereo not given),84.9% and 90.4%
12,Cc1ccc(CNc2c3ccccc3nc3ccccc23)cc1,7.18% (active)
13,N=S(c1ccccc1[N+](=O)[O-])c1ccccc1[N+](=O)[O-],15.1%
14,CCCCCC(=O)Oc1ccc(/C(=C(\C)c2ccccc2)c2ccc(OCCN3CCCCC3)cc2)cc1,75.7%
15,O=C1[C@H]2Cc3c([nH]c4ccccc34)[C@H](c3ccc(Cl)cc3)N2C(=O)CN1C1CCN(CC2CCCCC2)CC1,62.7%
16,CC(C)(C)c1ccc(C(=O)Nc2sc3c(c2C(N)=O)CCC(O)C3)cc1 (stereo not given),32.3%
17,COc1cccc(C(=O)O)c1OC,105%
18,N#CCc1ccc([N+](=O)[O-])cc1,96.8%
19,COc1cc(/C=C2\CCC/C(=C\c3cc(CN4CCCCC4)c(O)c(OC)c3)C2=O)cc(CN2CCCCC2)c1O,80.4%
20,O=C(c1ccccc1)C(CN1CCOCC1)c1ccccc1 (stereo not given),-68.7% (active)
